IL1B secr inh – inhibitors of inflammasome signaling (IL-1 beta secretion) | THP-1 LPS/ATP IL-1B secretion, AlphaLISA, 16 h; stronger effect = lower value | activity change, % at 57.5 µM | hit rate 4.7% among 360,000 | AID 743279; in the data active = activity change below about -50%; inconclusive = mostly about -30% to -49%; note: % is set by controls: 0 for no effect and ±100 for the full control effect
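Secreted IL-1B measured by AlphaLISA bead assay after 16 h compound exposure of THP-1 cells; compounds (final up to 57.5 uM) added 1 h before LPS (250 ng/mL) and ATP (1.25 mM) stimulation; lower signal means less secretion.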
Giardia killer – kills Giardia lamblia; Giardia lamblia trophozoite viability; AID 540267; hit rate 0.15% among 340,000; activity change, % at 7.66 µM, hits read low; in the data active = activity change below about -80%; inconclusive = between about -30% and that limit;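 note: parasites exposed to compound for two days anaerobically before the ATP read; % is set by controls: 0 for no effect and ±100 for the full control effect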
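Giardia lamblia trophozoites (100 cells/well) were incubated with compounds for 48 h at 37 deg C under anaerobic conditions. Viability was read as ATP content by one-step luminescence after 15-30 min at room temperature.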
HepG2 viability – counter-screen for TGF-b inhibitors: cytotoxicity in HepG2 cells; HepG2 CAGA-GFP viability, ATP luminescence, 18 h; Potency, µM (highest dose often 46.1 µM), for the others: at the top dose activity change, negative = cytotoxicity, most hits filed as cytotoxic; hit rate 0.76% among 410,000; note: potency is the fitted concentration of half-maximal effect
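HepG2 CAGA-GFP cells (1000/well, DMEM with 1% FBS) received compound, then TGF-beta at 500 pg/mL final, and were incubated 18 hours at 37 degrees C. Viability was read by CellTiter-Glo luminescence. Media-only wells were set as complete cell-killing and DMSO as no toxicity.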
HT1080 IDH1KD tx – HT-1080 IDH1 knockdown cell toxicity (counter line); AID 686971; Potency, µM (top dose mostly 46.1 µM), inactives show top-dose activity, negative = toxicity, hits mostly cytotoxic; hit rate 2% among 360,000; HT-1080 IDH1 knockdown viability, ATP luminescence, 48 h;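 note: potency is the fitted concentration of half-maximal effect; 0% = DMSO wells and -100% = cell-free medium wells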
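Luminescent ATP read-out (CellTiter-Glo, 10 min at room temperature) after 48 h compound exposure at 37 °C gave viability of IDH1-knockdown HT-1080 cells. Activity was normalised to DMSO and cell-free wells, then fitted as concentration-response curves.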
HT1080-NT tox – kills 2HG-producing HT-1080-NT fibrosarcoma cells. HT-1080-NT fibrosarcoma viability, CellTiter-Glo ATP luminescence, 48 h. Potency, µM (top dose mostly 46.1 µM), without a hit: top-dose activity, negative = less viability, most hits filed as cytotoxic. hit rate 1.6% among 360,000;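 note: NT is the 2HG producing partner of a matched IDH1 knockdown line; potency is the fitted concentration of half-maximal effect; 0% = DMSO-treated cells and -100% = media-only wells without cells; nearly all actives have a fitted effect of over 55% in size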
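Read-out is CellTiter-Glo luminescence after 10 minutes at room temperature, following 48 hours' compound treatment of HT-1080-NT cells (750 cells/well, RPMI, 5% FBS, 37 degrees C).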
TGFb SMAD3 inh – TGF-b pathway inhibition; hit rate 1.2% among 410,000; AID 588855; HepG2 CAGA-GFP TGF-b/SMAD3 reporter, GFP fluorescence, 18 h; TGF-beta stimulated, 500 pg/mL final; Potency, µM (highest dose often 46.1 µM), for inactives: top-dose activity, negative = inhibition, usual class: inhibitors; note: potency is the fitted concentration of half-maximal effect; % is set by controls: 0 for no effect and ±100 for the full control effect; nearly all actives have a fitted effect of over 65% in size
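Inhibition was scored as loss of TGF-beta-induced (500 pg/mL final, 18 hours, 37 degrees C) GFP in HEPG2 cells carrying a CAGA-GFP reporter, in DMEM with 1% FBS. Well GFP was summed per cell; Activity was normalised to unstimulated and stimulated DMSO wells, then concentration-response fitting.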
* hit, by the source's call; ! = not confirmed by another sample. Most compounds without a hit are left out; they make up all but 6.5% or so of the library. Unless noted, calls come from the whole dose curve; as a rule, active = well fitted curve in the direction sought with a large enough effect; inconclusive = small, poorly fitted or top-dose-only effect, or another doubt; inactive = no such curve, though single readings can be large; an effect the other way counts as inactive or inconclusive.

`O=C(O)c1ccc(C=C(c2nc3ccccc3s2)c2nc3ccccc3s2)cc1` gave IL1B secr inh -108.4*, Giardia killer 6.1, HepG2 viability -80.6%, HT1080 IDH1KD tx inconclusive, HT1080-NT tox inconclusive and TGFb SMAD3 inh inconclusive.
For C=CC[C@H](CC(=O)N(CCO)Cc1ccccc1)C(=O)N[C@H](COC(=O)[C@@H](CC=C)CC(=O)OC(C)(C)C)c1ccccc1 the results were IL1B secr inh -64.5*, Giardia killer 8.0, HepG2 viability -9.7%, HT1080 IDH1KD tx -9.3%, HT1080-NT tox -5.4% and TGFb SMAD3 inh inconclusive.
Cc1ccc(SCCNC(=S)Nc2ccc(C)c(C)c2)cc1 was read as IL1B secr inh -28.0, Giardia killer -4.7, HepG2 viability -27.0%, HT1080 IDH1KD tx -7.0%, HT1080-NT tox -10.7% and TGFb SMAD3 inh inconclusive.
For CC(C)(C)NC(=O)C(c1ccc(F)cc1)N(Cc1cccs1)C(=O)c1ccc(CN2CCOCC2)o1 (configuration not stated) the results were IL1B secr inh -52.7*, Giardia killer -8.1, HepG2 viability -8.0%, HT1080 IDH1KD tx -0.3%, HT1080-NT tox 1.9% and TGFb SMAD3 inh -19.4%.
For O=C(CCC(=O)Nc1ccc(Br)cc1)N/N=C/c1ccccc1O the results were IL1B secr inh 144.1, Giardia killer -17.5, HepG2 viability -15.8%, HT1080 IDH1KD tx 13µM*, HT1080-NT tox 10.3µM* and TGFb SMAD3 inh -2.1%.
O=C1N/C(=N\N=C\c2ccc3ncccc3c2)SC1Cc1ccc(SC(F)F)cc1 (configuration not stated) was read as IL1B secr inh 17.3, Giardia killer -22.1, HepG2 viability -16.8%, HT1080 IDH1KD tx 14.0%, HT1080-NT tox -7.1% and TGFb SMAD3 inh 47.7%.
`CC1CCN(S(=O)(=O)c2ccc(C(=O)Nc3nnc(C4CC4)o3)cc2)CC1` gave IL1B secr inh 59.9, Giardia killer 3.2, HepG2 viability -29.9%, HT1080 IDH1KD tx inconclusive, HT1080-NT tox -20.6% and TGFb SMAD3 inh -16.2%.
COc1ccc(C(=O)/C=C/c2ccc(OC3CSC3)cc2)cc1OC was read as IL1B secr inh -87.6*, Giardia killer -7.0, HepG2 viability -1.7%, HT1080 IDH1KD tx -23.3%, HT1080-NT tox inconclusive and TGFb SMAD3 inh inconclusive.
For Cc1ccc(S(=O)(=O)N2CCc3ccccc3CC2)cc1 the results were IL1B secr inh -85.4*, Giardia killer -3.7, HepG2 viability -17.4%, HT1080 IDH1KD tx 0.1%, HT1080-NT tox -10.1% and TGFb SMAD3 inh -20.1%.
O=C(NCCC(c1ccccc1)c1ccccc1)c1cccs1 was read as IL1B secr inh -56.5*, Giardia killer -3.6, HepG2 viability 1.0%, HT1080 IDH1KD tx 1.0%, HT1080-NT tox 2.7% and TGFb SMAD3 inh -7.6%.
`CCN1C(=O)[C@H]2[C@@H](c3ccc(-c4cccc(Cl)c4)c(OC)c3)N[C@@](CC(C)C)(C(=O)OC)[C@H]2C1=O` gave IL1B secr inh -61.5*, Giardia killer -6.7, HepG2 viability -18.3%, HT1080 IDH1KD tx 0.0%, HT1080-NT tox -12.1% and TGFb SMAD3 inh 0.5%.
C/C(CC(=O)Nc1ccc2c(c1)OCO2)=N\NC(=O)c1ccc(N)cc1 was read as IL1B secr inh 7.8, Giardia killer -15.7, HepG2 viability -23.9%, HT1080 IDH1KD tx -7.3%, HT1080-NT tox -11.4% and TGFb SMAD3 inh -2.1%.
`c1ccc(CSc2ncnc3sccc23)cc1` gave IL1B secr inh 0.0, Giardia killer -10.6, HepG2 viability -15.8%, HT1080 IDH1KD tx 11.2%, HT1080-NT tox 9.7% and TGFb SMAD3 inh -19.5%.
Screening CCCc1ccc(-c2ccc(F)c(N)c2)nc1 returned IL1B secr inh inconclusive, Giardia killer inconclusive, HepG2 viability -16.7%, HT1080 IDH1KD tx -5.1%, HT1080-NT tox -11.0% and TGFb SMAD3 inh inconclusive.
CN(C)c1ccc2nc3ccc(=[N+](C)C)cc-3sc2c1 was read as IL1B secr inh inconclusive, Giardia killer -2.3, HepG2 viability 7.94µM*!, HT1080 IDH1KD tx 20.6µM*, HT1080-NT tox 7.31µM* and TGFb SMAD3 inh 10µM*.
`CC(C)(C)c1ccc(-c2cc(C(=O)NNC(=O)Nc3ccccc3)c3ccccc3n2)cc1` gave IL1B secr inh -50.2*, Giardia killer -5.8, HepG2 viability -51.8%, HT1080 IDH1KD tx inconclusive, HT1080-NT tox inconclusive and TGFb SMAD3 inh 0.0%.
